Only some compounds are listed: those with a hit (about 19% of all), similar ones and a draw of the others.
IL-1B inflam inh: inflammasome signaling inhibition, IL-1 beta readout | THP-1 LPS/ATP IL-1B secretion, AlphaLISA, 16 h; active compounds read low | activity change, % at 57.5 µM | 360,000 compounds, 4.7% hits | AID 743279; in the data active means activity change below about -50%; inconclusive means mostly about -30% to -49%
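THP-1 cells pretreated 1 hr with compounds (up to 57.5 uM final), then stimulated with LPS (250 ng/mL final) plus ATP (1.25 mM final); secreted IL-1B measured by AlphaLISA after 16 hr, decreased signal indicating inhibition.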
uPA generation: blocks generation of uPA at the cell surface; AID 540303; 330,000 compounds, 0.31% hits; cell surface uPA generation assay, qHTS; Potency, µM (series often up to 38.3 µM), without a hit: at the top dose activity change, negative = inhibition, most hits filed as inhibitors; active means well fitted inhibition curve with a large enough effect; inconclusive means small, poorly fitted or top-dose-only effect; inactive means no such curve, though single readings can be large or run the other way; tested in mouse RAW 264.7 cells; further: potency means the concentration at half of the fitted maximal effect; nearly all actives have a fitted effect of over 55% in size
HT1080NT lethal: kills 2HG-producing HT-1080-NT fibrosarcoma cells | HT-1080-NT fibrosarcoma viability, CellTiter-Glo ATP luminescence, 48 h | Potency, µM (titrated, usually from 46.1 µM), inactives show at the highest dose activity, negative = less viability, most hits filed as cytotoxic | 360,000 compounds, 1.6% hits | AID 686970;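 further: NT is the 2HG producing partner of a matched IDH1 knockdown line; potency means the concentration at half of the fitted maximal effect; 0% = DMSO-treated cells and -100% = media-only wells without cells; nearly all actives have a fitted effect of over 55% in size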
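Fibrosarcoma NT cells, 750 per well in 5% FBS RPMI, were exposed to compound for 48 hours. Viability: CellTiter-Glo luminescence.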
HT1080 IDH1KD tx: kills HT-1080 cells with IDH1 knockdown; HT-1080 IDH1 knockdown viability, ATP luminescence, 48 h; Potency, µM (titrated, usually from 46.1 µM), inactives show at the top dose activity, negative = toxicity, hits mostly cytotoxic; 360,000 compounds, 2% hits;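 further: potency means the concentration at half of the fitted maximal effect; 0% = DMSO wells and -100% = cell-free medium wells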
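Cytotoxicity counter-line: IDH1KD HT-1080, 48 h, CellTiter-Glo. Curves classed by r2, magnitude and activity.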
TDP1 cell CPT: growth inhibition of DT40 Tdp1-/-;hTDP1 cells with camptothecin (screen for TDP1 inhibitors); chicken DT40 Tdp1-/-;hTDP1 cells + 20 nM CPT, ATP luminescence, 48 h; Potency, µM (series often up to 46.2 µM), inactives show top-dose activity change, negative = growth inhibition, usual class: inhibitors; 420,000 compounds, 12% hits; further: potency means the concentration at half of the fitted maximal effect; nearly all actives have a fitted effect of over 55% in size
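Chicken DT40 Tdp1-/- cells complemented with human TDP1, 400 cells/well, exposed to compounds plus 20 nM camptothecin for at least 48 h at 37 C; viability read as ATP content by CellTiter-Glo luminescence.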
TDP1 cell noCPT: qHTS for Inhibitors of human tyrosyl-DNA phosphodiesterase 1 (TDP1): qHTS in cells in absence of CPT. DT40 Tdp1-/- hTDP1 cells, no CPT, ATP luminescence, 48 h. Potency, µM (top dose mostly 46.2 µM), for the others: at the top dose activity change, negative = growth inhibition, hits mostly inhibitors. 420,000 compounds, 15% hits; further: potency means the concentration at half of the fitted maximal effect; nearly all actives have a fitted effect of over 55% in size
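Readout: luminescence from CellTiter-Glo after 30 min in the dark at RT. Cells: DT40 Tdp1-/- with stable hTDP1, 400/well. Exposure: compounds alone, ≥48 hr, 37 °C.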
* = called active by the depositor; ? = inconclusive; / = no result shown. Unless noted, the call rests on the fitted dose curve; in most records, active means well fitted curve in the direction sought with a large enough effect; inconclusive means small, poorly fitted or top-dose-only effect, or another doubt; inactive means no such curve, though single readings can be large; an effect the other way counts as inactive or inconclusive. Unless noted, on the % scale 0 is the no-effect control and ±100 the full control effect.

SMILES	IL-1B inflam inh	uPA generation	HT1080NT lethal	HT1080 IDH1KD tx	TDP1 cell CPT	TDP1 cell noCPT
O=C(c1ccncc1)N1CCC2(CCN(Cc3ccncc3)CC2)CC1	/	/	/	/	-4.2%	-9.9%
CSc1cccc(NC(=O)CCCOc2ccc(Cl)cc2C)c1	-9.4	1.0%	?	?	18.4µM*	?
Cc1oc(-c2ccccc2Cl)nc1CSc1nc2c(c(=O)[nH]1)CCCC2	-7.5	-2.1%	5.8%	-0.5%	13µM*	18.4µM*
CCn1c(=O)c2ccccc2n(CC(=O)NC2CCCCC2)c1=O	25.0	2.9%	0.7%	1.7%	-10.8%	-20.6%
O=c1cc(Nc2ccc3c(c2)OCCO3)[nH]c(=O)n1-c1ccc(Cl)cc1	-1.0	-6.8%	-3.9%	0.9%	23.1µM*	18.4µM*
CN(C)CCNC(=O)COc1ccc(C23CC4CC(CC(C4)C2)C3)cc1	-59.2*	2.8%	?	?	25.9µM*	20.6µM*
COc1ccccc1Nc1ccc(C(=O)NC2CCCCC2)cn1	?	8.0%	3.7%	-14.3%	?	?
N#CC1=C(N)N2C(=C(C#N)C1c1ccc(Br)cc1)Nc1ccccc12 (stereo not given)	?	-14.3%	?	?	6.51µM*	3.26µM*
CCOC(=O)Cn1nc(NC(=O)c2ccc(C(=O)OC)cc2)cc1C	-96.4*	-7.2%	-18.2%	-26.1%	?	?
CC1(C(=O)NS(=O)(=O)Cc2cccc(Cl)c2)CCN1C(=O)C1CCCCC1 (stereo not given)	28.2	/	14.4%	5.8%	-15.0%	-5.3%
COc1cc2c(NC3CCN(C)CC3)nc(N3CCCN(C)CC3)nc2cc1OCc1ccccc1	/	/	10µM*	6.31µM*	2.82µM*	2.82µM*
CC(C)(C)C(=O)Nc1cccc(C(=O)OCc2cc(=O)n3nc(C4CC4)sc3n2)c1	/	/	/	/	?	18.4µM*
Cc1ccc(NC(c2ccc(Cl)cc2)c2nnc(-c3cccc(F)c3)o2)cc1C (stereo not given)	/	/	/	/	-6.0%	?
O=[N+]([O-])c1ccc(N2CCN(Cc3ccncc3)CC2)cc1	10.6	-0.5%	-10.6%	-9.1%	?	18.4µM*
COc1cc2oc(-c3ccc(O)cc3)cc(=O)c2c(O)c1OC	-16.7	?	-1.3%	-5.2%	-88.0%	18.4µM*
Cc1ccc2nc(/C(C#N)=C\c3ccc(N4CCCCC4)c([N+](=O)[O-])c3)[nH]c2c1	?	-14.4%	?	?	20.6µM*	10.3µM*
COc1ccc(N2CCN(C(=O)CN(c3ccc(OC)cc3)S(=O)(=O)c3ccccc3)CC2)cc1	-0.1	-7.2%	-0.9%	-2.3%	13µM*	23.1µM*
Cn1c(CNC2CCCCC2)c(C#N)c2ccccc21	4.8	1.0%	-2.0%	-5.7%	-19.6%	-9.8%
CN(CC1COCCO1)C(=O)c1cnn(-c2ncc3c(n2)-c2ccccc2CC3)c1C1CC1 (stereo not given)	/	/	/	/	?	-28.1%
CC(=O)c1ccc(NC(=O)CSc2nnc(-c3ccncc3)n2-c2ccccc2)cc1	/	/	/	/	-10.4%	1.0%
CCn1cc(C2=NC(CC(C)C)CO2)c2ccccc21 (stereo not given)	?	-1.2%	-3.8%	-13.7%	?	14.6µM*
CCN(CC)CCNC(=O)C1CCN(c2cc(C)nc3c(-c4ccc(Cl)cc4)c(C)nn23)CC1	/	/	/	/	3.66µM*	4.11µM*
CN(C)c1ncc2nc(-c3ccccc3)c(=O)n(C)c2n1	/	/	/	/	-8.5%	3.0%
CCN(CCCNC(=O)COc1cc(=O)n(C)c2ccccc12)c1ccccc1	21.5	-4.1%	7.9%	5.1%	?	-23.9%
NCc1cn(Cc2ccccc2)nc1-c1ccccc1	/	/	/	/	11.2µM*	?
SMILES	IL-1B inflam inh	uPA generation	HT1080NT lethal	HT1080 IDH1KD tx	TDP1 cell CPT	TDP1 cell noCPT
COc1cccc(NC(=O)CN(C)C(=O)CSc2ccc3c(c2)OCCO3)c1	25.2	-2.4%	-10.2%	-9.7%	-7.8%	-6.4%
Cc1ccc(Cl)cc1N1CCN(C(=O)COCc2cc(-c3ccc4c(c3)OCO4)on2)CC1	/	/	/	/	-1.2%	-25.2%
Cc1ccc2nc(-c3cccnc3)cc(C(=O)N3CCN(c4ccc([N+](=O)[O-])cc4)CC3)c2c1	9.8	-0.4%	-0.1%	1.8%	16.4µM*	18.4µM*
Cc1ccc(N2CCN(C(=O)NCc3noc4ccccc34)CC2C)cc1 (stereo not given)	/	/	/	/	20.6µM*	?
O=C(CBr)c1ccc(Oc2ccc(C(=O)C[n+]3cccc(Br)c3)cc2)cc1	/	/	/	/	?	15.8µM*
COc1ccc(C(CC(=O)c2ccc(C)cc2)Sc2ccccc2N)cc1 (stereo not given)	8.5	/	-19.3%	-12.5%	23.1µM*	?
O=C1C(F)=CC(COC(c2ccccc2)(c2ccccc2)c2ccccc2)OC1n1cc(F)c(=O)[nH]c1=O (stereo not given)	-101.3*	-11.6%	?	20.6µM*	1.64µM*	1.46µM*
O=c1oc2ccc3ccccc3c2cc1-c1nnc(Nc2ccccc2)s1	/	/	/	/	-1.2%	?
CCCn1c(SCC(=O)N2N=C3/C(=C/c4ccc(OC)cc4)CCCC3C2c2ccc(OC)cc2)n[nH]c1=O (stereo not given)	-25.4	-8.7%	7.31µM*	11.6µM*	?	?
CCc1nn(CC(=O)N2CCN(c3ccc(OC)cc3)CC2)c(=O)c2cc3occc3n12	-3.6	5.6%	13.8%	-27.1%	-16.7%	3.9%
COC(=O)N/N=C/c1cc(Cl)c(OCc2ccccc2F)c(OC)c1	-4.5	3.7%	-29.1%	-26.9%	?	23.1µM*
COc1ccccc1CNC(=O)c1c[nH]c2ccc(S(=O)(=O)Nc3cc(C)cc(C)c3)cc2c1=O	/	/	/	/	?	20.6µM*
Nc1ccn([C@@H]2O[C@H](CO)[C@@H](O)[C@H]2O)c(=O)n1	0.9	-3.0%	-18.4%	4.3%	2.3%	-0.7%
CCOC(=O)c1cc(C(=O)OCC)c2ccccn2c1=O	-14.5	-6.7%	2.3%	13.2%	?	18.4µM*
COc1ccc(-c2cc(NCc3ccccn3)n3ncnc3n2)cc1	0.0	10.4%	-15.1%	-11.7%	?	?
Cc1ccc(CNC(=O)CCCCCNC(=O)N2CCn3c2nc2ccccc23)cc1	0.0	0.6%	6.6%	1.9%	18.4µM*	?
COC(=O)/C=C/c1ccc(C(=O)NCC(=O)N[C@@H](CCC(=O)OC)C(=O)N[C@@H](CC(C)C)C(N)=O)cc1	/	/	/	/	-8.1%	1.5%
CCCS(=O)(=O)NC(=O)C1(C)CCN(C(=O)Cc2cccc(OC)c2)C1 (stereo not given)	0.0	/	6.2%	25.3%	3.1%	-3.1%

Assay outcomes from PubChem BioAssay.
